Reference: the supplement of paper PMC11732987, “Enantioselective OTUD7B fragment discovery through chemoproteomics screening and high-throughput optimisation” (Communications Chemistry, 2025)

Legend:
Test in all cases: log2 ratio of Biotin-Ahx-Ub-VS probe labelling (fragment/DMSO); higher = less target engagement (more negative = stronger competition), active = hit call of the paper (q ≤ 0.05, log2 ratio ≤ -1)
Settings in all cases: compound concentration: 200 uM; treatment time: 3 h
[1] = biological target: T1, USP42 (UniProt Q9H9J4)
T1 sequence (whole entry): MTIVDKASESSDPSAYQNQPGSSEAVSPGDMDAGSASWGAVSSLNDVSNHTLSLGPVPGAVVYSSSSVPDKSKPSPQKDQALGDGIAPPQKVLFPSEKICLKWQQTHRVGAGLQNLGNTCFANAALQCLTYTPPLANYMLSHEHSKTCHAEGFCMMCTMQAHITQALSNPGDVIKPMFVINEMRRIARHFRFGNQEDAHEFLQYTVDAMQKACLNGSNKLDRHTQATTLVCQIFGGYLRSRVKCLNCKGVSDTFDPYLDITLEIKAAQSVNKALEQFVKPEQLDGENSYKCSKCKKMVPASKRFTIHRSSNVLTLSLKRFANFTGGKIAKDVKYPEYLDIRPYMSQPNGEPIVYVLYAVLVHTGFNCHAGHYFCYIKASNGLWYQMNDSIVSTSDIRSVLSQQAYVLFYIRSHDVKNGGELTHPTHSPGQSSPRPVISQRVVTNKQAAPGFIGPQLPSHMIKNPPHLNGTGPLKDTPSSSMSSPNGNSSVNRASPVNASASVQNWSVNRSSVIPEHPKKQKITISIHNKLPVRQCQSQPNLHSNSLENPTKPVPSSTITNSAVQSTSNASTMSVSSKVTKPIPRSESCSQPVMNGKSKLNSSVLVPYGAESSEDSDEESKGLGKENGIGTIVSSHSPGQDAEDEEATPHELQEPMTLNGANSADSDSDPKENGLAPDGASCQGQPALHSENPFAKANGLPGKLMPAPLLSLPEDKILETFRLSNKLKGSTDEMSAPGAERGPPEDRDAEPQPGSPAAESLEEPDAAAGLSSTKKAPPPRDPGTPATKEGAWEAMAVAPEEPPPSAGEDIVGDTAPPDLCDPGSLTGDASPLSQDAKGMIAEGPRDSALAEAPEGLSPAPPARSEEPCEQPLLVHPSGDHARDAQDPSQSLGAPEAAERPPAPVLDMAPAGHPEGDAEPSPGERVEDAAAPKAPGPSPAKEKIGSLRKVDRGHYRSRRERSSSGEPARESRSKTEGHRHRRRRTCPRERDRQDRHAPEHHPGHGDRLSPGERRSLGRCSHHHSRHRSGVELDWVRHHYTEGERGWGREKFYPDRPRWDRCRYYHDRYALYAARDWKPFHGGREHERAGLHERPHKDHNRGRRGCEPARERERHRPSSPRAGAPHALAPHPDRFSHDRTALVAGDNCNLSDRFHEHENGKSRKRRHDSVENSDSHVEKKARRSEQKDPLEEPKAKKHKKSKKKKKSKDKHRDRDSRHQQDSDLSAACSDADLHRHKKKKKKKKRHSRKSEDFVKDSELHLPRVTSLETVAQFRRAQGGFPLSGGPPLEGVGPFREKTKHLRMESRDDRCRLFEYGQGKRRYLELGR
Summary of the method: (§1)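 HEK293T lysate (495 µg per sample, in Tris/CHAPS/IGEPAL buffer with protease inhibitors) was treated in triplicate with fragment at 200 µM or with DMSO for 3 h. It was then treated with Biotin-Ahx-Ub-VS (0.5 µM final) for 1 h. Labelled DUBs were NeutrAvidin-enriched, digested with LysC and trypsin, and run by diaPASEF LC-MS/MS. Spectronaut label-free quantities were global-median-normalised. Values are average log2 ratios fragment/DMSO by unpaired t-test, using proteins with ≥2 unique peptides.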

[2] = biological target: USP46 (UniProt P62068)
Sequence of USP46 (P62068 whole entry): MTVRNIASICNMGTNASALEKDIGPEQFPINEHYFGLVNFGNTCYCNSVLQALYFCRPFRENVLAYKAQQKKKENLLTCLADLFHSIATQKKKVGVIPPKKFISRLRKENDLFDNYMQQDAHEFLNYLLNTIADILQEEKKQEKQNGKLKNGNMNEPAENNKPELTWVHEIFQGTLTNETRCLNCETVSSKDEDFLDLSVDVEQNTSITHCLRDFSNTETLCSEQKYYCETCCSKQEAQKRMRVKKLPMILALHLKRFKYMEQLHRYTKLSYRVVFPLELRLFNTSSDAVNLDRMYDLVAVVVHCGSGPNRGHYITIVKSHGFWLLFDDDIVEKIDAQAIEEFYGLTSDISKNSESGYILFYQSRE
Summary of the method: as §1

[3] = biological target: T2, USP47 (UniProt Q96K76)
T2 sequence (whole entry): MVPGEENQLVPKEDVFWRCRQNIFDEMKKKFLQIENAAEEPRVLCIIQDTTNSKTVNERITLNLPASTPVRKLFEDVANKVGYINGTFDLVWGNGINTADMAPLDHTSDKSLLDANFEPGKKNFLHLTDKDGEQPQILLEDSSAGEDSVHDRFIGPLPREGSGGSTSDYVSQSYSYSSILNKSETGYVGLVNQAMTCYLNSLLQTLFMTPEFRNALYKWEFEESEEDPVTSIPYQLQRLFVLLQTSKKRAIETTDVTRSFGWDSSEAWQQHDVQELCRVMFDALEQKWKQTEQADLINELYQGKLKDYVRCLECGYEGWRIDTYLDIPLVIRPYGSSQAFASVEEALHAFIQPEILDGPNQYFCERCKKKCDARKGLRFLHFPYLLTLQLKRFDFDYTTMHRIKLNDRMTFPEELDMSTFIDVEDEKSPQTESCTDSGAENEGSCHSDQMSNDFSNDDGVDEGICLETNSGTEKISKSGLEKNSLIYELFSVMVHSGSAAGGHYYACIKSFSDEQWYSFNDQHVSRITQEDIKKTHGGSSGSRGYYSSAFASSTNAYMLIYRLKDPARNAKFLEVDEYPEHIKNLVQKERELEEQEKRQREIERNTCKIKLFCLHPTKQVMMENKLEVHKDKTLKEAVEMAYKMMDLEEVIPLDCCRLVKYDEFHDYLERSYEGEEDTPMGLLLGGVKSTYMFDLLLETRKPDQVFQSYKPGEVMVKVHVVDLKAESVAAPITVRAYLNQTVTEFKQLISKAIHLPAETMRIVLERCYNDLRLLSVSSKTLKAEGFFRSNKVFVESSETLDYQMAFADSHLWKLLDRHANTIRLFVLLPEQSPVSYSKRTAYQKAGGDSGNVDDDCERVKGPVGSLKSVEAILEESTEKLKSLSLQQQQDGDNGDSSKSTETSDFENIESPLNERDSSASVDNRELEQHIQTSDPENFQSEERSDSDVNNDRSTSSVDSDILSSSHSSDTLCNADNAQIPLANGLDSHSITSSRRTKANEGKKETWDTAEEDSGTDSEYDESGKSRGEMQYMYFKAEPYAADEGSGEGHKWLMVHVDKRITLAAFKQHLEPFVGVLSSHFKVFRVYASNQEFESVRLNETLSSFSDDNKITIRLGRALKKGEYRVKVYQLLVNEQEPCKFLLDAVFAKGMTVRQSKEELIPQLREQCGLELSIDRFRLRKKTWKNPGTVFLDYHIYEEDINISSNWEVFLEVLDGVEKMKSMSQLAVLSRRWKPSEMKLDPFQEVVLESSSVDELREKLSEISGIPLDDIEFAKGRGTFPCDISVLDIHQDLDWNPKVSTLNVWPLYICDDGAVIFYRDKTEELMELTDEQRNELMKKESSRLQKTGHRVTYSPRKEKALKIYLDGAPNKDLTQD
Summary of the method: as §1

[4] = biological target: T3, USP48 (UniProt Q86UV5)
T3 sequence (whole entry): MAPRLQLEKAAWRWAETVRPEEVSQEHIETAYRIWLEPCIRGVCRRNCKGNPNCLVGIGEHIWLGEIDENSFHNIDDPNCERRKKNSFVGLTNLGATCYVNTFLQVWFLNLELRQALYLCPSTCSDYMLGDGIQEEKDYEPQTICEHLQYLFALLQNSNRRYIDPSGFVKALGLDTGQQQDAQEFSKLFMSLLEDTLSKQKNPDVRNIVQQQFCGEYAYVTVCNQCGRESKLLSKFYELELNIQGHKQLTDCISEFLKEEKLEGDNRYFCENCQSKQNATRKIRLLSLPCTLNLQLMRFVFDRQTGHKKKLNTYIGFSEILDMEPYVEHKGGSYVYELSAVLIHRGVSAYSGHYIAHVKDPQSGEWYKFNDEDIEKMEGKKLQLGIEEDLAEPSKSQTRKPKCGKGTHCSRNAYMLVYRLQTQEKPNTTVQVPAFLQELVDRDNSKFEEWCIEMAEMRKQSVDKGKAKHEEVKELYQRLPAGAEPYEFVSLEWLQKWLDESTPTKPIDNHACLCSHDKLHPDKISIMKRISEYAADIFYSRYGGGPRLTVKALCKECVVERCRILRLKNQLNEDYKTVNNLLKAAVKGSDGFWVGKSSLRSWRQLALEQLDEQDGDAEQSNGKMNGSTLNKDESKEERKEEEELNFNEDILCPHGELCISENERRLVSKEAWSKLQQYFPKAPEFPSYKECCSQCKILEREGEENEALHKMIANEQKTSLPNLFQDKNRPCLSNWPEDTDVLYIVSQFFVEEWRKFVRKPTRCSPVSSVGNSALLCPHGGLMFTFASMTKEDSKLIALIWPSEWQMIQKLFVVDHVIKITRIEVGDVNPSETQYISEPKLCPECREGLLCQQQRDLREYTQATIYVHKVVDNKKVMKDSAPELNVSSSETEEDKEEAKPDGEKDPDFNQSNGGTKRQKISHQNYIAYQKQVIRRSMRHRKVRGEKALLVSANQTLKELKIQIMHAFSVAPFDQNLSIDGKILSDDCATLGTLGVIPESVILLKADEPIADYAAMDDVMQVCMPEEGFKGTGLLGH
Summary of the method: as §1

[5] = biological target: T4, USP5 (UniProt P45974)
T4 sequence (whole entry): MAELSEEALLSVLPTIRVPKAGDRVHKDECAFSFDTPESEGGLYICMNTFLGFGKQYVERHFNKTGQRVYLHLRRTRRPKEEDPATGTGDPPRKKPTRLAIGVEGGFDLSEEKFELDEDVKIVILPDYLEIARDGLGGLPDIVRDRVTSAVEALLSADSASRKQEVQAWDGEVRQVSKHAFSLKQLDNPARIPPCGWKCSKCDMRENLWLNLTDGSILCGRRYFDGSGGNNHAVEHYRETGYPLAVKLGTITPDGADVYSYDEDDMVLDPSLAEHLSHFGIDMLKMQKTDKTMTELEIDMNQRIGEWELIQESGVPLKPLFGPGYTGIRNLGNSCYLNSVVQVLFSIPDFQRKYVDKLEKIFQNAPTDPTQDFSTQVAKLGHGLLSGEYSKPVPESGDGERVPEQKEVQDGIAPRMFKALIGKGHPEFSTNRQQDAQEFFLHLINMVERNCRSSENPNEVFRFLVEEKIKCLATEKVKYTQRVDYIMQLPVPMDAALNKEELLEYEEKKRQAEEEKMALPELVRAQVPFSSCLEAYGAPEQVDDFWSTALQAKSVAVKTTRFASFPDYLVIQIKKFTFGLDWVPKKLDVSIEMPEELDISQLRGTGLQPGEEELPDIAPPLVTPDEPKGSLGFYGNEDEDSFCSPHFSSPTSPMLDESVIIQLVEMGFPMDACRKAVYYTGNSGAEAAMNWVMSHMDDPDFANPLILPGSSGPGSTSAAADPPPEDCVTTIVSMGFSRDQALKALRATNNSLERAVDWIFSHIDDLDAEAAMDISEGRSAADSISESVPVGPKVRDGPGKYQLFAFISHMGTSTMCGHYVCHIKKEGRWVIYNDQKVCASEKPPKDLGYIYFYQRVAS
Summary of the method: as §1

[6] = biological target: USP54 (UniProt Q70EL1)
Sequence of USP54 (Q70EL1 whole entry): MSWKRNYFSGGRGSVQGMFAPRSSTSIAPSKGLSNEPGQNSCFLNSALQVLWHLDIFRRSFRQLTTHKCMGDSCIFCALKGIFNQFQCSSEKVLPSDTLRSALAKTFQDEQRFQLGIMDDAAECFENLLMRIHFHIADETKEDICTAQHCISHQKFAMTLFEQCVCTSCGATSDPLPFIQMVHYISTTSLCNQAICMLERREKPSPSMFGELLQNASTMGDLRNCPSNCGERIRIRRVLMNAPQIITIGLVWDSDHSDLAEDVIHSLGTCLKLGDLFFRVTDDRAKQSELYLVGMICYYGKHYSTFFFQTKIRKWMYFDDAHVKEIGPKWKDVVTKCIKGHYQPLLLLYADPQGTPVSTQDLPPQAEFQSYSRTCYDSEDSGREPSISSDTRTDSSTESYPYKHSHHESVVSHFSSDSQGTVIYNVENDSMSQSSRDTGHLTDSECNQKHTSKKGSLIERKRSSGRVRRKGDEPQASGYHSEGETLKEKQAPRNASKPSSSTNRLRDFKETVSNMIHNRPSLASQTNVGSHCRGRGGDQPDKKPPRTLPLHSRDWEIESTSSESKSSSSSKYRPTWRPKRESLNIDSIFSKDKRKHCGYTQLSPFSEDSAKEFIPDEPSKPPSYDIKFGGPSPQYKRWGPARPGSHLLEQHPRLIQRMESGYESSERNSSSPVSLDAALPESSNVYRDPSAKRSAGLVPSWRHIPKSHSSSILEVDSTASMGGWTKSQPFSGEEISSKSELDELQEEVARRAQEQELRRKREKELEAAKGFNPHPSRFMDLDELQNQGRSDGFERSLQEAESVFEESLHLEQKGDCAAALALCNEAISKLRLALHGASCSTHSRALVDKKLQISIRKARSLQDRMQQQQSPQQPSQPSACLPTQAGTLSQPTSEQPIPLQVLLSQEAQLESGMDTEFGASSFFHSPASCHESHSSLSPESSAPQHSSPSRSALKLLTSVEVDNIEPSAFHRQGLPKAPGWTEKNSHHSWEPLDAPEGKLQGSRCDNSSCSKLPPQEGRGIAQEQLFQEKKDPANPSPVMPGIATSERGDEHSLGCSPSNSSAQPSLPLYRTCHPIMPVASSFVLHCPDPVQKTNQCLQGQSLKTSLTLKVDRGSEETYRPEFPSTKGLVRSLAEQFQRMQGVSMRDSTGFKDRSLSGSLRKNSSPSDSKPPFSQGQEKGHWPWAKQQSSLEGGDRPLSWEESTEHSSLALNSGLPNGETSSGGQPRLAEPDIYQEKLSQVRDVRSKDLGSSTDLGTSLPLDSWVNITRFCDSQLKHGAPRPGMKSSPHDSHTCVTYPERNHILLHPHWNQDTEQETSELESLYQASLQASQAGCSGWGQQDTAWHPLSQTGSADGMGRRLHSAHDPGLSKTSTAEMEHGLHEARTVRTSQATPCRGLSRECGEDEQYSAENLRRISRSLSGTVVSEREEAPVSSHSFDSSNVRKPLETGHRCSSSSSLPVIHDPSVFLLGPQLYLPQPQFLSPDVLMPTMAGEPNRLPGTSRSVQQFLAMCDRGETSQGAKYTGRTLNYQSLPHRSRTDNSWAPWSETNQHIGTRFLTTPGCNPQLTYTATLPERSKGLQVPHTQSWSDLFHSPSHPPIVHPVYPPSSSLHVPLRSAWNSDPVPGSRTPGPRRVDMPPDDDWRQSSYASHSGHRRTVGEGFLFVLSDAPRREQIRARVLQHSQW
Summary of the method: as §1

[7] = biological target: USP7 (UniProt Q93009)
Sequence of USP7 (Q93009 whole entry, looked up): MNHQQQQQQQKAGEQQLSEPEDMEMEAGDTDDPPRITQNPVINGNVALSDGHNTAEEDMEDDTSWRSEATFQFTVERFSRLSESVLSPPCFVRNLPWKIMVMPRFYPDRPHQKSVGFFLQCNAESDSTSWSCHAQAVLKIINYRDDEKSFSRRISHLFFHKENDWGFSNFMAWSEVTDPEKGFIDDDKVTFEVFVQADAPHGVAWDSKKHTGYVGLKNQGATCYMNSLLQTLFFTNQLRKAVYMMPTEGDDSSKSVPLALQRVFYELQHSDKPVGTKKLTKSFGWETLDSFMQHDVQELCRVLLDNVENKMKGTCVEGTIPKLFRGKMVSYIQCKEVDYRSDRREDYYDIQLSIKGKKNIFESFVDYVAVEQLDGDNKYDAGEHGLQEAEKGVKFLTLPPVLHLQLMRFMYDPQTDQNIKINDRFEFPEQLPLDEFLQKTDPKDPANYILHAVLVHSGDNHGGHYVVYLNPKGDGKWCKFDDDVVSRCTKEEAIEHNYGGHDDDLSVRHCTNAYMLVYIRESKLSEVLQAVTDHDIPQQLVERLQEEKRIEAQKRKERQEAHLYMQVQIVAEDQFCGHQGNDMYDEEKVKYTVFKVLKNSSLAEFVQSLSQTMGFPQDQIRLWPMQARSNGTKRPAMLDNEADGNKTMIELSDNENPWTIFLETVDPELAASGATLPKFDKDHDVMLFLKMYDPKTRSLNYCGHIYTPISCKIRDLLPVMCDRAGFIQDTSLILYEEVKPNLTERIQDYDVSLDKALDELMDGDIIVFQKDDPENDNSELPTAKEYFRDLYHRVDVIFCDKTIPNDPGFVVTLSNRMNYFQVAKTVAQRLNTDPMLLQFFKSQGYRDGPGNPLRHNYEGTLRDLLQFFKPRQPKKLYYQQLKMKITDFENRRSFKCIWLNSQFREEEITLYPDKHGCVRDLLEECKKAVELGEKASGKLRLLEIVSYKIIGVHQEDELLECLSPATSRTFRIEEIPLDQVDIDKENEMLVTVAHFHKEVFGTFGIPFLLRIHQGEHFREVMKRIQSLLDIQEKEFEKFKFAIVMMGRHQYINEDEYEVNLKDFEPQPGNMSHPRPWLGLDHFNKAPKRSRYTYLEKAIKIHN
Summary of the method: as §1

[8] = biological target: T5, USP8 (UniProt P40818)
T5 sequence (whole entry): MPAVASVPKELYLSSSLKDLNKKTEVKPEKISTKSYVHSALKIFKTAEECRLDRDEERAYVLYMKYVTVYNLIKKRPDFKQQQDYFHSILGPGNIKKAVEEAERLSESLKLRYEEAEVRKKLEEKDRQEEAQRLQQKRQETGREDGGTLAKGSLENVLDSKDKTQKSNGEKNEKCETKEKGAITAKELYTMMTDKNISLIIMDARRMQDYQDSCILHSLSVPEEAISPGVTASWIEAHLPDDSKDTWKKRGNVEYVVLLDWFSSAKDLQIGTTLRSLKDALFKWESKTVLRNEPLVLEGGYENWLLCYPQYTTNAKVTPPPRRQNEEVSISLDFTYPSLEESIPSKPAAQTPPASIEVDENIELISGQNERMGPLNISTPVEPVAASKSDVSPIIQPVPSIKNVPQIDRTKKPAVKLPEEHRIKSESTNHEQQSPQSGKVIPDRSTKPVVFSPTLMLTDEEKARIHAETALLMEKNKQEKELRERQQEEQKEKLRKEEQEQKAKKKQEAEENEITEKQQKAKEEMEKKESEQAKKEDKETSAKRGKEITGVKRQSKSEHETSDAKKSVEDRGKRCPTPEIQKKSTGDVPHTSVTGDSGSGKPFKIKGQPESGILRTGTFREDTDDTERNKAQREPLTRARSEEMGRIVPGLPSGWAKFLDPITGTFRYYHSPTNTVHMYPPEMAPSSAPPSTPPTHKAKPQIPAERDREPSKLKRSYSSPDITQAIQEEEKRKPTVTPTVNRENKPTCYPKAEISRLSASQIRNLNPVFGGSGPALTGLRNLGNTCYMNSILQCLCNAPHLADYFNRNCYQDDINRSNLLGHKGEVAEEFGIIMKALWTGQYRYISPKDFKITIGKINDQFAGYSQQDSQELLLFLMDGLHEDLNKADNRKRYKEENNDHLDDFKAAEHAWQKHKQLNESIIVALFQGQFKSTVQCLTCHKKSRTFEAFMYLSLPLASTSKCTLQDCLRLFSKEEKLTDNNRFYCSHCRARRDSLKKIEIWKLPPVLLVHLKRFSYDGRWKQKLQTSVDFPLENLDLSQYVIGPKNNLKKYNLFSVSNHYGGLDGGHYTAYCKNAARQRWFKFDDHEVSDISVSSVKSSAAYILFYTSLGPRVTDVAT
Summary of the method: as §1

Measured: log2 ratio of Biotin-Ahx-Ub-VS probe labelling

CC1(NC(=O)CCl)CCS(=O)(=O)C1 (stereo not drawn)
inactive: [1] 0.324 | [2] -0.538 | [3] -0.0229 | [4] -0.544 | [5] -0.73 | [6] 1.09 | [7] -0.793 | [8] -0.788
